Experimental data published in PubChem BioAssay AID602270 (The Scripps Research Institute Molecular Screening Center, 2012).
The list shows a part of the results. A number with no mark means an inactive call. Calls of active or inactive are those of the source. No stated cut-off is given here; in the data, active means activation above about 4%; inactive means the rest.

system: Methionine sulfoxide reductase A (Bos taurus); experiment: methionine sulfoxide reductase A activation – biochemical, absorbance, bovine, HTS, confirmation (AID 602270); conditions: purified bovine MsrA, absorbance read-out; at 10.6 µM; active compounds read high;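 further: enzyme coupled to thioredoxin and thioredoxin reductase with NADPH; 0% = vehicle wells and 100% = reference activator wells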

Row | SMILES | activation
1 | O=C(OCC(=O)N1CCN(c2ccccc2)CC1)c1ccc([N+](=O)[O-])s1 | 3.98% (active)
2 | COc1ccc2nc(N3CCCC(O)C3)c(C#N)cc2c1 (centres undefined) | -2.45%
3 | CCN(CC)CCCC(C)n1c2nc(=O)[nH]c(=O)c-2nc2cc(Cl)ccc21 (centres undefined) | 8.41% (active)
4 | O=C(c1ccco1)N1CCN(Cc2cccc(C(F)(F)F)c2)CC1 | -0.28%
5 | O=C(O)c1ccccc1NC(=O)c1ccccc1-c1ccccc1C(=O)O | -3.02%
6 | CC(C)(C)C(=O)CCN1C(=O)C2(OCCO2)c2ccccc21 | -4.67%
7 | O=c1c2cc(Br)ccc2nc(-c2cccc(Cl)c2)n1O | -1.14%
8 | CCN(CC(=O)Nc1ccccc1OC)C(=O)CC1CC2CCC1C2 (centres undefined) | 0.76%
9 | CC(=O)N(O)CCCCCNC(=O)CCC(=O)N(O)CCCCCNC(=O)CCC(=O)N(O)CCCCCNC(=O)CCC(=O)O | -3.63%
10 | CN1c2ccc(C=O)c3c(C=O)ccc(c23)N(C)C1(C)C | -1.46%
11 | Cc1noc(NS(=O)(=O)c2ccc(NC(=O)C34CCC(CC3)C4)cc2)c1C | -0.66%
12 | O=C(CSc1n[nH]c(-c2cccs2)n1)N1CCCCC1 | -1.33%
13 | CC1(C)S[C@@H]2[C@H](NC(=O)COc3ccccc3)C(=O)N2C1C(=O)OCc1ccccc1 (some centres undefined) | 0.74%
14 | COc1ccc(C(=O)COC(=O)c2ccc([N+](=O)[O-])s2)cc1OC | 2.35%
15 | Cc1ccc(COC(=O)CN2C(=O)NC3(CCCC3)C2=O)cc1 | -1.66%
16 | O=C(O)Cc1ccc(NC(=O)C2CCCCC2C(=O)O)cc1 (centres undefined) | -1.24%
17 | CCOc1ccccc1OCCCNCc1ccccc1 | -4.03%
18 | O=C(CCN1CCN(c2ccccc2)CC1)NNC(=S)Nc1ccccc1 | -0.61%
19 | COc1ccc(Cl)cc1NS(=O)(=O)c1cccc(C(=O)NCC2CCCO2)c1 (centres undefined) | 2.13%
20 | COc1cc(OC)c(C(=O)NCc2ccc3c(c2)OCO3)cc1OC | 2.87%
21 | O=C(NC1=CC(=O)c2ccccc2C1=O)c1ccccc1 | 14.4% (active)
22 | CCOc1ccc2[nH]c(=S)sc2c1 | 1.68%
23 | Cn1nnnc1SCC(=O)N1CCN(Cc2ccccc2)CC1 | -1.94%
24 | O=C(O)c1ccccc1-c1ccccc1C(=O)Nc1cccc2ccccc12 | -1.68%
